Shown are actives, neighbours in structure and some others; about 32% of the full set was active somewhere.
CYP2C9 inh: blocks human cytochrome P450 2C9; 20% of 96,000 active; inhibition, % at 5 µM; P11712; CYP2C9 Supersomes, luciferin-H conversion, luminescence; AID 777;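 active = blocking of liver enzyme CYP2C9 beyond about 50% at 5 µM, limit read from the data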
Target sequence (P11712 whole entry, looked up): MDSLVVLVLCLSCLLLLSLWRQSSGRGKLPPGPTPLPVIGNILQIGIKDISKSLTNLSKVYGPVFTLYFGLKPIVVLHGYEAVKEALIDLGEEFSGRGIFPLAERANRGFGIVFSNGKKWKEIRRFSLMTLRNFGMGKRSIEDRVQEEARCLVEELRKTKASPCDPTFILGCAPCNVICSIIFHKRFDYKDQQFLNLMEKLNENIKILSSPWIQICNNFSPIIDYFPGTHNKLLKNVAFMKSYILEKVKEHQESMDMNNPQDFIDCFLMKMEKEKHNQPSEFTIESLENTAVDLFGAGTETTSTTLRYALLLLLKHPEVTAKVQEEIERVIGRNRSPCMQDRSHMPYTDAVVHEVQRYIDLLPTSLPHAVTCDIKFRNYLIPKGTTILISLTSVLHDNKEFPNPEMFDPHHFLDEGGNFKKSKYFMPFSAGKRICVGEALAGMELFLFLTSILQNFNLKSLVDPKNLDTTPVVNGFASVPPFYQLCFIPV
CYP2C9 activ: activators of human CYP2C9. AID 1024. P11712. recombinant CYP2C9, luciferin-H conversion, luminescence; hits give high values; factor 1 = untreated enzyme, 0 = blocked. activation factor at 5 µM. 1.4% of 96,000 active;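 active = activation factor of 2 or more for CYP2C9 at a 5 µM dose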
CYP2C19 act: activators of human cytochrome P450 2C19; recombinant CYP2C19, luciferin-H EGE luminescence; hits give high values; 0 = fully inhibited enzyme, 1 = untreated enzyme; activation factor at 5 µM; 96,000 tested, under 10 active; AID 1025;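 active = activation factor of at least 2 at 5 µM in the primary screen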
PostGolgi ctrl: growth of the yeast control strain, post-Golgi counter-screen. inhibition, % at 10 µM. efflux-deficient yeast background strain, growth absorbance A615, 16 h. 5% of 98,000 active. AID 738
PostGolgi yeast: growth inhibition of a yeast mutant, post-Golgi transport screen | post-Golgi transport phenotypic cell assay | inhibition, % at 10 µM | 0.9% of 98,000 active | AID 739;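 also: yeast cells grown in 1536-well plates; yeast grown about 18 h at 30C before absorbance read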
CYP2C19 inhib: inhibitors of human CYP2C19; CYP2C19 Supersomes, luciferin-H EGE luminescence, 30 min; inhibition, % at 5 µM; 21% of 96,000 active; AID 778; P33261;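 active = CYP2C19 inhibition above a set limit at 5 µM in the primary screen, cut at about 50% in these data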
Of the large screens only hits and unclear results are named; the others gave an inactive call. Rule as the data show it, unless noted: active = inhibition above about 30%; inactive = the rest.

Cn1c(SCc2nc(-c3ccc(Cl)cc3)no2)nnc1-c1ccccc1	none
COc1ccc(C2CC(C(F)(F)F)n3nc(CO)c(Cl)c3N2)cc1OC (stereo not drawn)	CYP2C9 inh 98, CYP2C19 inhib 77
CCOC(=O)c1ccc(NC(=O)CCc2c(C)nc3ncnn3c2C)cc1	none (no result: CYP2C9 inh, CYP2C9 activ, CYP2C19 act, CYP2C19 inhib)
O=C(Cn1cc2c(n1)CCCC2)NCCCN1CCN(c2ccccc2F)CC1	none
CCOc1ccc(C2C=C(c3ccccc3)Nc3ncnn32)cc1 (stereo not drawn)	none
Cc1cccc(C)c1NC(=O)Cn1nc(-c2ccccc2)nc1-c1ccccc1	CYP2C9 inh 66.0
CN(CC(=O)Nc1nccs1)S(=O)(=O)c1ccc(F)cc1	CYP2C19 inhib 67
CCOC(=O)C1=C(C)NC2=C(C(=O)CCC2)C1c1cn(Cc2ccc(Cl)cc2Cl)nc1-c1ccccc1 (stereo not drawn)	CYP2C9 inh 82.9, CYP2C19 inhib 51.0
O=C(O)c1cn(-c2ccccc2)nc1-c1cccnc1	none
CS(=O)(=O)N(CC(=O)Nc1ccc2c(c1)OCO2)c1ccc2c(c1)OCO2	none
CC(C)(CO)Nc1ccc([N+](=O)[O-])cc1[N+](=O)[O-]	none
CNS(=O)(=O)c1cccc(C(=O)OCC(=O)N2CCc3ccccc3C2)c1	none
CC(C)CCNC(=O)C1CCN(c2nnc(-n3cccc3)s2)CC1	none
CN(Cc1ccco1)C(=O)C1CCC(=O)N1Cc1ccc(F)cc1 (stereo not drawn)	none
CCn1c(-c2ccc(-c3ccccc3)cc2)c[nH]c1=S	CYP2C19 inhib 81
COc1ccc(S(=O)(=O)N2CC3CCCN3c3ccc(C(F)(F)F)cc32)cc1 (stereo not drawn)	CYP2C19 inhib 73
O=S(=O)(N/N=C/c1ccc2c(c1)OCCO2)c1ccccc1	none
CCN(CC(O)Cn1c2ccccc2c2ccccc21)S(=O)(=O)c1ccc(F)cc1 (stereo not drawn)	CYP2C9 inh 97, PostGolgi ctrl 50, CYP2C19 inhib 100
CCc1ccc(NCc2cc3c(C)nn(-c4ccccc4)c3[nH]c2=O)cc1	CYP2C9 inh 92
O=C1CC(N2CCN(Cc3ccccc3)CC2)C(=O)N1CCc1ccccc1 (stereo not drawn)	none
O=C(C=C1CCN(c2ncc(C(F)(F)F)cc2Cl)CC1)NNC(=O)Nc1ccc(Cl)cc1	none
COc1cccc(NC(=O)CC2SC(=Nc3ccccc3)NC2=O)c1 (stereo not drawn)	CYP2C9 inh 69.5, CYP2C19 inhib 62.9
O=C(Nc1ccccc1)N(CCN1CCOCC1)Cc1ccccc1F	CYP2C9 inh 89, CYP2C19 inhib 56
O=C(Nc1ncc(Cc2ccccc2)s1)C1COc2ccccc2O1 (stereo not drawn)	none
COc1ccc(N2CS(=O)(=O)/C(=C/N(C)C)C2=O)cc1	none
O=C(Nc1ccc(Br)cc1F)C1CCCN(S(=O)(=O)c2cnc[nH]2)C1 (stereo not drawn)	CYP2C9 inh 78.9, CYP2C19 inhib 82.8
O=C(Cc1cccs1)Nc1ccc(C(=O)O)cc1	none
CCC(C)(C)NC(=O)C(c1ccc(F)cc1)N(Cc1ccco1)C(=O)CCC(=O)Nc1ccccn1 (stereo not drawn)	none
COc1cccc(-c2nnc(NC(=O)c3ccc(S(=O)(=O)N4CC(C)OC(C)C4)cc3)o2)c1 (stereo not drawn)	none
CC(C)(C)NC(=O)C(c1ccncc1)N(C(=O)c1csnn1)c1ccccc1 (stereo not drawn)	none
COc1ccccc1C(=O)Nc1cc2cc(Cl)ccc2oc1=O	none
O=C1CC(N2CCN(c3ccc(Cl)c(Cl)c3)CC2)C(=O)N1 (stereo not drawn)	PostGolgi yeast 52.3
COc1cc(C)c(C(C)C)cc1S(=O)(=O)NCCCn1ccnc1	CYP2C9 inh 99, CYP2C19 inhib 100
Cn1c(C(=O)N2CCN(c3ncccn3)CC2)cc2c(=O)n(C)c3ccccc3c21	CYP2C9 inh 93
O=C(Nc1ccccc1SCC1CSc2nc3ccccc3c(=O)n21)c1ccccc1Cl (stereo not drawn)	none
CCCCCCn1c(=O)c(-c2ccccc2)c(O)c2ccccc21	CYP2C9 inh 75.9, PostGolgi ctrl 37.6
Cn1cccc1CC(=O)N/N=C\c1c2ccccc2cc2ccccc12	CYP2C19 inhib 51.6
C=CCOc1ccc(Cl)cc1C(=O)O	none
COc1ccc(/C=N/NC(=O)C(Cc2c[nH]c3ccccc23)NC(=O)OCC(C)C)cc1[N+](=O)[O-] (stereo not drawn)	none
Cc1ccc(N(C(=O)Cn2nnc(-c3cccs3)n2)C(C(=O)NC2CCCC2)c2ccncc2)cc1 (stereo not drawn)	CYP2C9 inh 53.5
CSc1nnc(-c2cnccn2)n1Cc1ccccc1	none
CC(=O)Nc1ccccc1-c1nc2ccc(C(=O)N3CCN(c4cc(C)ccc4C)CC3)cc2[nH]c1=O	CYP2C9 inh 99, CYP2C19 inhib 70
CCn1c(=O)n(CC(=O)N(C)Cc2ccccc2)c(=O)c2ccccc21	CYP2C19 inhib 65
CCCCCOC(=O)Cn1c(=O)oc2ccccc21	CYP2C19 inhib 89

Assay outcomes (PubChem)
